Source: PubChem BioAssay (NCI)
This is part of a sample that, as a whole, favours compounds with a hit. Of some 79,000 tested, about 15% had one in any assay. Unmarked numbers belong to inactive results. The source made the active and inactive calls. Cut-off read from the data, not from the text of the source: active = growth inhibition above about 70%; inactive = the rest.

Test: NCI Yeast Anticancer Drug Screen. Data for the rad18 strain (AID 177)
Settings: S. cerevisiae rad18 mutant growth inhibition, active compounds read high
Experimental: Growth inhibition of yeast strains with defined genetic alterations is measured as a screen for potential anti-cancer activity. Selected strains with alterations in DNA damage repair or cell cycle control were exposed to compounds and growth inhibition was measured relative to vehicle treated controls. The strain used in this assay is rad18

Nc1cc(N)c(N=Nc2cccc3c(S(=O)(=O)O)cccc23)cc1N=Nc1cc([N+](=O)[O-])ccc1O
growth inhibition (at 1.2 µM): -13% | growth inhibition (at 3.7 µM): -28% | growth inhibition (at 11.0 µM): -23% | growth inhibition (at 33.0 µM): -16% | growth inhibition (at 100.0 µM): 36%

NC1=NNC2(C(N)=N1)c1ccccc1-c1ccccc12
growth inhibition (at 1.2 µM): -4% | growth inhibition (at 3.7 µM): -5% | growth inhibition (at 11.0 µM): -17% | growth inhibition (at 33.0 µM): 18% | growth inhibition (at 100.0 µM): 97% (active)

CCc1c(Cl)c(C)cc(O)c1Cl
growth inhibition (at 1.2 µM): -20% | growth inhibition (at 3.7 µM): 6% | growth inhibition (at 11.0 µM): -23% | growth inhibition (at 33.0 µM): -46% | growth inhibition (at 100.0 µM): 50%

O=C(CC(C(=O)O)N1CCOCC1)c1ccccc1 (stereo not given)
growth inhibition (at 1.2 µM): -1% | growth inhibition (at 3.7 µM): 5% | growth inhibition (at 11.0 µM): 28% | growth inhibition (at 33.0 µM): 80% (active) | growth inhibition (at 100.0 µM): 91% (active)

O=c1nc2n(Cc3ccccc3)c3ccccc3nc-2c(=O)[nH]1
growth inhibition (at 1.2 µM): 0% | growth inhibition (at 3.7 µM): 1% | growth inhibition (at 11.0 µM): 4% | growth inhibition (at 33.0 µM): 9% | growth inhibition (at 100.0 µM): 9%

C[C@]12CC[C@H](O)CC1=CC[C@@H]1C2CC[C@]2(C)C(=O)NC(=O)CC12 (stereo not given in full)
growth inhibition (at 1.2 µM): -27% | growth inhibition (at 3.7 µM): -29% | growth inhibition (at 11.0 µM): -23% | growth inhibition (at 33.0 µM): 77% (active) | growth inhibition (at 100.0 µM): 92% (active)

COc1cccc(/C=N/C(/N=C/c2cccc(OC)c2O)c2cccc(OC)c2O)c1O
growth inhibition (at 1.2 µM): -1% | growth inhibition (at 3.7 µM): 9% | growth inhibition (at 11.0 µM): 21% | growth inhibition (at 33.0 µM): 68% | growth inhibition (at 100.0 µM): 98% (active)

Cc1cc(C(C)(C)CC(C)(C)C)ccc1O
growth inhibition (at 1.2 µM): -13% | growth inhibition (at 3.7 µM): -42% | growth inhibition (at 11.0 µM): 36% | growth inhibition (at 33.0 µM): 98% (active) | growth inhibition (at 100.0 µM): 98% (active)
